# Laboratory results reported in PubChem BioAssay AID463173 (ICCB-Longwood Screening Facility, Harvard Medical School, 2010).
# About 1,700 (3.3%) of roughly 52,000 compounds were called active. Rule as the data show it: active = survival mostly below about 52% (no sharp cut-off); inactive = mostly above about 56%. Shown is part of a subset that was picked to be rich in actives.
# Tested on: Wild type
# Experiment: S. aureus survival, RN4220 and DeltatarO strains – OD600, teichoic acid synthesis inhibitors, primary screen (AID 463173)
# Settings: S. aureus RN4220 wild type/DeltatarO growth, OD600, 18 h, active compounds read low, screened at 18.75 µg/mL (by protocol)
row,Compound,survival
1,CCN(CCCNC(=O)CN1N=C(c2ccc(OC)cc2)CCC1=O)c1cccc(C)c1,124% (inactive)
2,COc1ccc(Nc2cc(C(=O)NCCCN(C)C3CCCCC3)c3ccccc3n2)c(OC)c1,92% (inactive)
3,Cc1ccn2c(Nc3ccccc3C)c(-c3ccccc3)nc2c1,-3% (active)
4,N#Cc1c(C(F)(F)F)cc(-c2cccs2)nc1SCC(=O)Nc1ccc(Cl)cc1,78% (inactive)
5,COc1ccc(CNS(=O)(=O)c2ccc(F)c(C(=O)Nc3c(C)cc(C)cc3C)c2)cc1,80% (inactive)
6,COC(=O)c1cc2occc2n1Cc1nc(-c2ccc(C)cc2)oc1C,48% (inactive)
7,Cc1ccc(-n2ncc(C(=O)N3CCN(c4cccc(C)c4C)CC3)c2C2CCNCC2)c(C)c1,84% (inactive)
8,COc1cccc(CNS(=O)(=O)c2ccc(-c3cc(C(F)(F)F)on3)s2)c1,87% (inactive)
9,CCOC(=O)C(Cc1ccccc1)N1C(=O)c2ccccc2C1=O (configuration not stated),104% (inactive)
10,CC1CCCN(Cc2c(O)ccc3c(=O)c(-c4ccc(Cl)cc4)c(C(F)(F)F)oc23)C1 (configuration not stated),71% (inactive)
11,Cc1ccc(-n2ncc3c(N(CCO)Cc4ccccc4)ncnc32)cc1,0% (active)
12,COC(=O)c1c(NC(=O)CCCOc2ccc(C(C)(C)C)cc2)sc2c1C(C(=O)OC)CC2 (configuration not stated),-2% (active)
13,CN(C)CCNC(=O)c1ccc(Cn2c(=O)c3cccn3c3cccnc32)cc1,89% (inactive)
14,COc1cc2oc(=O)c(CC(=O)N3CCCCC3)c(C)c2cc1Cl,84% (inactive)
15,O=C(c1ccc2c(c1)N(Cc1ccccc1F)C(=O)c1ccccc1S2=O)N1CCCCC1 (configuration not stated),89% (inactive)
16,Cc1ccc(/C=C(\C#N)c2nc(-c3ccc(-c4ccccc4)cc3)cs2)cc1,83% (inactive)
17,CC1CCN(c2ncnc3c2nnn3C)CC1,83% (inactive)
18,Cc1sc2c(c1C)c(=O)n(CCc1ccccc1)c(=O)n2Cc1cccc(F)c1,9% (active)
19,CC(C)(C)c1ccc(Cn2c(=N)n(CC(O)c3ccco3)c3ccccc32)cc1 (configuration not stated),53% (active)

row,Compound,survival
1,CCCCCc1ccc(-c2ccc(C(=O)Oc3ccc(C(=O)OC)cc3)cc2)nc1,74% (inactive)
2,CCCCN1CC(c2nc3ccccc3n2CCCCOc2ccc(C)cc2C)CC1=O (configuration not stated),-5% (active)
3,CC(=O)Nc1cccc(NC(=O)C(=O)NCCc2csc3nc(-c4ccccc4F)nn23)c1,57% (inactive)
4,O=C(NCc1ccco1)c1ccc2c(c1)N(Cc1ccc(Cl)cc1)C(=O)c1ccccc1S2=O (configuration not stated),165% (inactive)
5,Cc1ccc(CNC(=O)Cn2ncc3c([nH]c4ccc(C)cc43)c2=O)cc1,79% (inactive)
6,CCc1nc(NCCCO)c2nnn(Cc3ccccc3F)c2n1,106% (inactive)
7,O=C(C1CCN(c2ncnc3c2nc2n3CCCCC2)CC1)N1CCN(c2cccc(Cl)c2)CC1,57% (inactive)
8,Cc1cccc(-c2nc(CSCC(=O)N3CCN(c4cccc(C)c4C)CC3)c(C)o2)c1,0% (active)
9,Cc1cc(N2CCC(C)CC2)nc2ccc(NC(=O)CCC(=O)N3CCN(c4cccc(C(F)(F)F)c4)CC3)cc12,64% (inactive)
10,Cc1cn(C)c(CC(=O)Nc2ccc(F)cc2Cl)c1C(=O)O,76% (inactive)
11,O=C(Nc1nnc(S(=O)(=O)N2CCc3ccccc32)s1)c1cccc(Cl)c1,12% (active)
12,COC(=O)c1ccc(NC(=O)CC2C(=O)N(c3ccc(F)cc3)C(=O)N2Cc2ccc(OC)cc2)cc1 (configuration not stated),131% (inactive)
13,CCN(CC)CCCNC(=O)c1c(C)oc2ncn(CC(C)C)c(=O)c12,81% (inactive)
14,CN(C)C(=O)Cn1c2[n+](c3ccccc31)CC(O)CS2 (configuration not stated),103% (inactive)
15,Cc1ccc(Cn2ccc(NC(=O)c3cc(-c4ccc(Cl)c(Cl)c4)on3)n2)cc1,74% (inactive)
16,Cc1cc(C)cc(Nc2cc(C)nc3nc(-c4ccco4)nn23)c1,78% (inactive)
17,CCc1ccc(CNC(=O)c2c(C)oc3ncnc(N4CCOCC4)c23)cc1,133% (inactive)
18,Cc1ccc(NC(=O)Cn2c(=O)n(Cc3ccccc3)c(=O)c3sc4ccccc4c32)cc1,93% (inactive)
19,CCN(C(=O)CSc1nc(-c2ccccc2)no1)c1cccc(C)c1,-2% (active)

row,Compound,survival
1,Cc1cn2c(=O)cc(COC(=O)c3ccc(NC(=O)c4ccc(C(C)(C)C)cc4)cc3)nc2s1,-3% (active)
2,COc1ccccc1C(=O)NCCn1cc(SCc2ccccc2Cl)c2ccccc21,28% (inactive)
3,Cc1ccccc1OCC(O)Cn1c(=N)n(CCN2CCCCC2)c2ccccc21 (configuration not stated),76% (inactive)
4,Cc1ccc(C(=O)Nc2nnc(SCc3cc(=O)c4c(C)ccc(C)c4[nH]3)s2)cc1,93% (inactive)
5,COCC(=O)Oc1c(Sc2ccc(C)cc2)c(C)nn1C(C)(C)C,69% (inactive)
6,COc1nnc(-c2ccc(N3CCCCC3)c(NC(=O)c3ccc(C)cc3)c2)c2ccccc12,36% (inactive)
7,CCOC(=O)c1ccccc1NC(=O)CSc1nc2cn(CC)nc2c(=O)n1Cc1ccc(Cl)cc1,67% (inactive)
8,Cc1cccc(-c2noc(-c3ccc(N4CCCC4)c([N+](=O)[O-])c3)n2)c1,81% (inactive)
9,CCc1ccc(CNC(=O)c2sc3ncccc3c2-n2c(C)ccc2C)cc1,-3% (active)
10,FC(F)(F)c1cc(-c2ccccc2)nc2cc(-c3ccccc3)nn12,75% (inactive)
11,O=C(Nc1ccccc1)C1CCCN1C1CCCCC1 (configuration not stated),108% (inactive)
12,COC(=O)c1cccc(S(=O)(=O)N2CCC(NC(=O)Nc3cccc(F)c3)CC2)c1,110% (inactive)
13,Cc1ccc(C(=O)Nc2ccc3c(c2)N(C)C(=O)c2ccccc2S3)cc1,99% (inactive)
14,CC1Cc2ccccc2N1C(=O)c1cc2n(n1)C(C(F)(F)F)CC(c1ccco1)N2 (configuration not stated),110% (inactive)
15,Cc1ccc(NC(=O)CN2C(=O)C3(SCC(=O)N3c3ccc(F)c(F)c3)c3ccccc32)c(C)c1 (configuration not stated),69% (inactive)
16,CCCNC(=O)c1cnc2c(-c3ccc(OCC)c(OCC)c3)c(C)nn2c1-c1ccccc1,76% (inactive)
17,CCOc1ccc(CNC(=O)c2ccc3c(c2)nc2n3CCOC2)cc1,57% (inactive)
18,CCOc1ccc(CCNC(=O)Cn2nc(C)c3c(C)n(-c4ccccc4)nc3c2=O)cc1OCC,19% (inactive)
19,COc1ccccc1CNC(=O)C1CCCN(S(=O)(=O)c2ccc3c(c2)oc(=O)n3C)C1 (configuration not stated),92% (inactive)
